Measured values published in PubChem BioAssay (NCI).
This is part of a sample that, as a whole, favours compounds with a hit. Of some 83,000 tested, about 20% had one in any assay.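 Cells were grown in 96-well plates and exposed to the test compound at a single concentration for 48 hours; results are reported as percent growth, with values below 10 considered active.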 Unmarked numbers belong to inactive results. The source made the active and inactive calls.

Each compound was assayed on SK-MEL-5 melanoma (assay: NCI-60 one-dose screen, 48 h (100 = growth as untreated, 0 = no growth, -100 = all killed)). Conditions: 10 µM unless noted.

Question: `CCCCCCNC(=O)Oc1ccc(/C(=C(/C)Cc2ccc(OC)cc2)c2ccc(OCCN3CCCCC3)cc2)cc1` was tested. Which growth did it give?
Answer: The growth was 80.4%.

Question: How did the growth turn out when `COc1cc(/C=C/C(=O)/C=C(/C=C/c2ccc(OC(C)=O)c(OC)c2)OB(F)F)ccc1OC(C)=O` was run?
Answer: The growth was 69.6%.

Question: How did the growth turn out when `O=C(CCC(=O)N(CCO)CCO)N(CCO)CCO` was run?
Answer: The growth was 114%.

Question: `O=C(O)c1ccc(Br)nc1` was tested. Which growth did it give?
Answer: Its growth is 102%.

Question: Which growth does the source give for `COc1ccc2c(c1)/C(=C1/S/C(=N/c3nnc(C)s3)NC1=O)C(=O)N2Cc1ccc(Br)cc1` here?
Answer: Its growth is 36.3%.

Question: How did the growth turn out when `COc1ccc(C2=C/C(=C\c3ccc(Cl)cc3)C(=O)NN2C(=S)NN)cc1` was run?
Answer: Its growth is 97.7%.

Question: How did the growth turn out when `CCC(C)(C)c1ccc(OCCCCCCN2CCN(c3ccc(C)c(Cl)c3)CC2)cc1` was run?
Answer: The growth was 78.1%.

Question: How did the growth turn out when `COC1=C(OC)C(=O)c2ccccc2C1=O` was run?
Answer: Its growth is 13.6%.

Question: Which growth does the source give for `CCOC1=C(Cl)C(=O)C(OCC)=C(Cl)C1=O` here?
Answer: The growth was 105%.

Question: Which growth does the source give for `CCS(=O)(=O)OCCO[C@H]1Cc2cc3ccc(=O)oc3cc2OC1(C)C` here?
Answer: Its growth is 101%.

Question: Which growth does the source give for `O=CN/N=C/c1ccc(Cl)c([N+](=O)[O-])c1` here?
Answer: Its growth is 14.2%.

Question: For `CCN(CC)CCCNc1c2ccc(Cl)cc2nc2ccc(OC)cc12`, which growth is on record?
Answer: The growth was -96.3% (active).

Question: For `COc1ccc(-c2nc(SCC(C)C)nc(Nc3ccc(C)cc3)c2C#N)cc1`, which growth is on record?
Answer: Its growth is 86.1%.

Question: Which growth does the source give for `CC(=O)OC1/C=C\CC/C=C\C1` (stereo not given) here?
Answer: The growth was 98.8%.

Question: `CCCCCCC(C)N(CC(C)(C)O)C(=O)c1ccc([N+](=O)[O-])cc1` (stereo not given) was tested. Which growth did it give?
Answer: Its growth is 95%.

Question: Which growth does the source give for `CC(=O)Nc1nc(C)c(C(=O)NNC(=O)Nc2ccccc2)s1` here?
Answer: Its growth is 97%.

Question: `COC(=O)C(C)[C@H]1CC[C@@H]2[C@]1(C)CC=C1[C@]23C=C[C@]2(C[C@@H](OC(C)=O)CC[C@]12C)C(C(=O)OC)C3C(=O)OC` (stereo not given in full) was tested. Which growth did it give?
Answer: Its growth is 60.6%.

Question: `CC/C(=N\Nc1nc2ccccc2n1C)c1ccccn1` was tested. Which growth did it give?
Answer: The growth was -50.7% (active).

Question: How did the growth turn out when `COc1ccc(Cn2cc3c(c2-c2ccc(O)cc2)CCc2cnoc2-3)cc1` was run?
Answer: The growth was 19.2%.

Question: `COc1ccc2c(c1)/C(=C/c1c(-c3cc(OC)c(OC)c(OC)c3)nc3sccn13)C(=O)N2` was tested. Which growth did it give?
Answer: Its growth is 81.8%.

Question: Which growth does the source give for `O=C(N/N=C\c1ccc(Cl)cc1)C(=O)N/N=C\c1ccc(Cl)cc1` here?
Answer: The growth was 109%.

Question: How did the growth turn out when `c1ccc2[nH]c(-c3ccc(OCCCCCOc4ccc(-c5nc6ccccc6[nH]5)cc4)cc3)nc2c1` was run?
Answer: Its growth is 37.7%.

Question: `O=C1Nc2c(c(=O)n(-c3ccccc3)c3ccccc23)C(c2ccc(Cl)cc2)N1` (stereo not given) was tested. Which growth did it give?
Answer: Its growth is 80.4%.

Question: With `CN1CCN(Cc2ccc(NC(=O)c3cncc(C#Cc4c(N)ncc5ccc(F)cc45)c3)cc2C(F)(F)F)CC1` as the compound, how does the growth read?
Answer: Its growth is -93.1% (active).

Question: How did the growth turn out when `CCCCN(CCCC)c1ccc(C(=O)O)cc1` was run?
Answer: Its growth is 100%.

Question: With `CNc1ccc(Nc2ccc(S(=O)(=O)O)cc2)c2c1C(=O)c1ccccc1C2=O` as the compound, how does the growth read?
Answer: Its growth is 99.9%.

Question: Which growth does the source give for `c1cc(C2CCCCC2)ccc1OCCCCCCN1CCNCC1` here?
Answer: The growth was 34.4%.

Question: For `O=C(O)c1occ(Cl)c1Cl`, which growth is on record?
Answer: The growth was 113%.

Question: With `COc1cc(-c2nn(-c3ccc(NC(=O)Nc4ccc(Cl)c(Cl)c4)cc3)cc2-c2ccncc2)ccc1Cl` as the compound, how does the growth read?
Answer: Its growth is 48%.

Question: `CN1CCN(Cc2ccc(NC(=O)c3ccc(C#Cc4c(N)ncc5ccc(F)cc45)cc3)cc2C(F)(F)F)CC1` was tested. Which growth did it give?
Answer: The growth was -91.2% (active).

Question: Which growth does the source give for `C#CCCCCCCC[C@@H]1OC(=O)[C@H]([C@@H](C)CC)NC(=O)[C@H]([C@@H](C)CC)NC(=O)CC(=O)[C@@H]1C` here?
Answer: Its growth is 101%.

Question: Which growth does the source give for `c1ccc(C(=NNc2nc3ccccc3o2)c2ccccn2)nc1` here?
Answer: The growth was -58% (active).

Question: With `CC(C)OC(=O)c1ccc2n1CCCc1cnc(Nc3ccccc3)nc1-2` as the compound, how does the growth read?
Answer: Its growth is 61.1%.

Question: How did the growth turn out when `COc1ccc(-c2nc(N)n(C(=S)Nc3ccccc3)n2)cc1` was run?
Answer: The growth was 94%.

Question: How did the growth turn out when `COc1ccc(C(=O)CN2C(=O)NC(c3ccccc3)(c3ccccc3)C2=O)cc1` was run?
Answer: The growth was 99.7%.

Question: How did the growth turn out when `CC(=O)CC(=O)OC/C=C(/C)CCC=C(C)C` was run?
Answer: Its growth is 99.6%.

Question: Which growth does the source give for `COc1cc(N)c2nccc(C)c2c1OC` here?
Answer: The growth was 101%.

Question: For `CCn1cc(C(=O)O)c(=O)c2cc(F)c(N3CCN(S(=O)(=O)c4ccc(Cl)cc4)CC3)cc21`, which growth is on record?
Answer: Its growth is 26.6%.

Question: With `Nc1ccc(N=Nc2ccccc2)c2cc(S(=O)(=O)O)ccc12` as the compound, how does the growth read?
Answer: Its growth is 107%.

Question: For `O=C(O)CS(=O)c1ccc(Cl)cc1` (stereo not given), which growth is on record?
Answer: The growth was 102%.

These compounds were tested on UACC-62 melanoma in the same assay as above. Conditions: 10 µM unless noted.

Question: How did the growth turn out when `CCCCCCNC(=O)Oc1ccc(/C(=C(/C)Cc2ccc(OC)cc2)c2ccc(OCCN3CCCCC3)cc2)cc1` was run?
Answer: Its growth is 88.4%.

Question: `COc1cc(/C=C/C(=O)/C=C(/C=C/c2ccc(OC(C)=O)c(OC)c2)OB(F)F)ccc1OC(C)=O` was tested. Which growth did it give?
Answer: Its growth is 49.6%.

Question: How did the growth turn out when `O=C(CCC(=O)N(CCO)CCO)N(CCO)CCO` was run?
Answer: Its growth is 109%.

Question: How did the growth turn out when `O=C(O)c1ccc(Br)nc1` was run?
Answer: The growth was 95.8%.

Question: For `COc1ccc2c(c1)/C(=C1/S/C(=N/c3nnc(C)s3)NC1=O)C(=O)N2Cc1ccc(Br)cc1`, which growth is on record?
Answer: The growth was 32.9%.

Question: How did the growth turn out when `COc1ccc(C2=C/C(=C\c3ccc(Cl)cc3)C(=O)NN2C(=S)NN)cc1` was run?
Answer: Its growth is 86.6%.

Question: Which growth does the source give for `CCC(C)(C)c1ccc(OCCCCCCN2CCN(c3ccc(C)c(Cl)c3)CC2)cc1` here?
Answer: Its growth is 79.2%.

Question: How did the growth turn out when `COC1=C(OC)C(=O)c2ccccc2C1=O` was run?
Answer: The growth was 101%.

Question: For `CCOC1=C(Cl)C(=O)C(OCC)=C(Cl)C1=O`, which growth is on record?
Answer: The growth was 98.1%.

Question: With `CCS(=O)(=O)OCCO[C@H]1Cc2cc3ccc(=O)oc3cc2OC1(C)C` as the compound, how does the growth read?
Answer: Its growth is 102%.

Question: How did the growth turn out when `O=CN/N=C/c1ccc(Cl)c([N+](=O)[O-])c1` was run?
Answer: The growth was 18%.

Question: How did the growth turn out when `CCN(CC)CCCNc1c2ccc(Cl)cc2nc2ccc(OC)cc12` was run?
Answer: The growth was 50.3%.

Question: How did the growth turn out when `COc1ccc(-c2nc(SCC(C)C)nc(Nc3ccc(C)cc3)c2C#N)cc1` was run?
Answer: Its growth is 102%.

Question: With `CC(=O)OC1/C=C\CC/C=C\C1` (stereo not given) as the compound, how does the growth read?
Answer: Its growth is 101%.

Question: How did the growth turn out when `CCCCCCC(C)N(CC(C)(C)O)C(=O)c1ccc([N+](=O)[O-])cc1` (stereo not given) was run?
Answer: The growth was 91.4%.

Question: `CC(=O)Nc1nc(C)c(C(=O)NNC(=O)Nc2ccccc2)s1` was tested. Which growth did it give?
Answer: Its growth is 78.1%.

Question: `COC(=O)C(C)[C@H]1CC[C@@H]2[C@]1(C)CC=C1[C@]23C=C[C@]2(C[C@@H](OC(C)=O)CC[C@]12C)C(C(=O)OC)C3C(=O)OC` (stereo not given in full) was tested. Which growth did it give?
Answer: The growth was 79.9%.

Question: For `CC/C(=N\Nc1nc2ccccc2n1C)c1ccccn1`, which growth is on record?
Answer: Its growth is -13.9% (active).

Question: How did the growth turn out when `COc1ccc(Cn2cc3c(c2-c2ccc(O)cc2)CCc2cnoc2-3)cc1` was run?
Answer: The growth was 44.5%.

Question: Which growth does the source give for `COc1ccc2c(c1)/C(=C/c1c(-c3cc(OC)c(OC)c(OC)c3)nc3sccn13)C(=O)N2` here?
Answer: The growth was 92.5%.

Question: `O=C(N/N=C\c1ccc(Cl)cc1)C(=O)N/N=C\c1ccc(Cl)cc1` was tested. Which growth did it give?
Answer: Its growth is 97.4%.

Question: Which growth does the source give for `c1ccc2[nH]c(-c3ccc(OCCCCCOc4ccc(-c5nc6ccccc6[nH]5)cc4)cc3)nc2c1` here?
Answer: Its growth is 12.8%.

Question: With `O=C1Nc2c(c(=O)n(-c3ccccc3)c3ccccc23)C(c2ccc(Cl)cc2)N1` (stereo not given) as the compound, how does the growth read?
Answer: Its growth is 62.8%.

Question: `CN1CCN(Cc2ccc(NC(=O)c3cncc(C#Cc4c(N)ncc5ccc(F)cc45)c3)cc2C(F)(F)F)CC1` was tested. Which growth did it give?
Answer: Its growth is 22.8%.

Question: For `CCCCN(CCCC)c1ccc(C(=O)O)cc1`, which growth is on record?
Answer: The growth was 103%.

Question: `CNc1ccc(Nc2ccc(S(=O)(=O)O)cc2)c2c1C(=O)c1ccccc1C2=O` was tested. Which growth did it give?
Answer: Its growth is 94.6%.

Question: Which growth does the source give for `c1cc(C2CCCCC2)ccc1OCCCCCCN1CCNCC1` here?
Answer: Its growth is 70.3%.

Question: Which growth does the source give for `O=C(O)c1occ(Cl)c1Cl` here?
Answer: The growth was 112%.

Question: `COc1cc(-c2nn(-c3ccc(NC(=O)Nc4ccc(Cl)c(Cl)c4)cc3)cc2-c2ccncc2)ccc1Cl` was tested. Which growth did it give?
Answer: The growth was 32.8%.

Question: Which growth does the source give for `CN1CCN(Cc2ccc(NC(=O)c3ccc(C#Cc4c(N)ncc5ccc(F)cc45)cc3)cc2C(F)(F)F)CC1` here?
Answer: Its growth is -73.3% (active).

Question: Which growth does the source give for `C#CCCCCCCC[C@@H]1OC(=O)[C@H]([C@@H](C)CC)NC(=O)[C@H]([C@@H](C)CC)NC(=O)CC(=O)[C@@H]1C` here?
Answer: The growth was 88.7%.

Question: How did the growth turn out when `c1ccc(C(=NNc2nc3ccccc3o2)c2ccccn2)nc1` was run?
Answer: Its growth is -8.29% (active).

Question: How did the growth turn out when `CC(C)OC(=O)c1ccc2n1CCCc1cnc(Nc3ccccc3)nc1-2` was run?
Answer: Its growth is 64.7%.

Question: `COc1ccc(-c2nc(N)n(C(=S)Nc3ccccc3)n2)cc1` was tested. Which growth did it give?
Answer: The growth was 98%.

Question: With `COc1ccc(C(=O)CN2C(=O)NC(c3ccccc3)(c3ccccc3)C2=O)cc1` as the compound, how does the growth read?
Answer: Its growth is 99.4%.

Question: Which growth does the source give for `CC(=O)CC(=O)OC/C=C(/C)CCC=C(C)C` here?
Answer: Its growth is 97.9%.

Question: `COc1cc(N)c2nccc(C)c2c1OC` was tested. Which growth did it give?
Answer: The growth was 93.7%.

Question: With `CCn1cc(C(=O)O)c(=O)c2cc(F)c(N3CCN(S(=O)(=O)c4ccc(Cl)cc4)CC3)cc21` as the compound, how does the growth read?
Answer: Its growth is 21.5%.

Question: For `Nc1ccc(N=Nc2ccccc2)c2cc(S(=O)(=O)O)ccc12`, which growth is on record?
Answer: The growth was 103%.

Question: Which growth does the source give for `O=C(O)CS(=O)c1ccc(Cl)cc1` (stereo not given) here?
Answer: The growth was 111%.
